Our source for the outcome and AC50 values is PubChem BioAssay (EPA / NIEHS).

“And” between values parts separate entries of the source, which are not always exact repeats. Equal entries are not always repeated. Where a structure was tested more than once in an assay, its records may differ in their call. The source made the active and inactive calls. Rule for the calls: active = hit-call score of the fitted dose curve at least 0.9, where 1 is the maximum; inactive = score below 0.9.

Read-out in the first experiment: Monokine induced gamma interferon (MIG), CXCL9 (gene 4283)
Nature of the experiment: BSK_KF3CT_MIG: BioMAP Diversity Plus: KF3CT Assay for Monokine induced gamma interferon (MIG) Biomarker Activity (AID 2284248). The following applies: primary human keratinocytes with fibroblasts. The method, boiled down: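 Human keratinocyte–foreskin fibroblast co-culture; MIG measured by ELISA 24 h after chemical dosing, fitted upward versus DMSO. Cytotoxicity was assessed in parallel cultures by SRB total-protein staining read at 560 nm.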
On to `O=C(Nc1ccc2c(O)c(N=Nc3ccc(N=Nc4ccc(S(=O)(=O)O)cc4)cc3)c(S(=O)(=O)O)cc2c1)c1ccccc1`, for which the result was inactive.

For `CC(CN=Cc1ccccc1O)N=Cc1ccccc1O` (configuration not stated), the outcome was inactive.

As to `O=CN1CCOCC1`, the result was inactive.

In the case of `CC1(C)CCC[C@]2(C)[C@H]3CCO[C@]3(C)CC[C@@H]12`, the AC50 is 36.6 µM (active) and 36.2 µM (active).

Take `C=CC(C)(O)CCC=C(C)C` (configuration not stated): the result was inactive.

As for `CCCCCCC(CO)CCCC` (configuration not stated), the AC50 was 35.5 µM (active).

For the compound `CCOC(=O)C(C#N)=C(c1ccccc1)c1ccccc1`, the result was inactive.

Read-out in the next experiment: Collagen I, COL1A1 (gene 1277)
Nature of the experiment: BSK_hDFCGF_CollagenI: BioMAP Diversity Plus: hDFCGF Assay for Collagen I Biomarker Activity (AID 2284250). The following applies: primary human foreskin fibroblasts. The gist of the method: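 Primary human foreskin fibroblasts exposed to chemical for 24 h; Collagen I levels measured by ELISA. Cytotoxicity checked by SRB total-protein staining in parallel cultures.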
As for `O=C(Nc1ccc2c(O)c(N=Nc3ccc(N=Nc4ccc(S(=O)(=O)O)cc4)cc3)c(S(=O)(=O)O)cc2c1)c1ccccc1`, the result was inactive.

For the compound `CC(CN=Cc1ccccc1O)N=Cc1ccccc1O` (configuration not stated), the result was inactive.

On to `O=CN1CCOCC1`, for which the result was inactive.

For `CC1(C)CCC[C@]2(C)[C@H]3CCO[C@]3(C)CC[C@@H]12`, the AC50 is 18.7 µM (active) and the result was inactive.

On to `C=CC(C)(O)CCC=C(C)C` (configuration not stated), for which the outcome was inactive.

In the case of `CCCCCCC(CO)CCCC` (configuration not stated), the AC50 was 36.4 µM (active) and 30.8 µM (active).

For the compound `CCOC(=O)C(C#N)=C(c1ccccc1)c1ccccc1`, the outcome was inactive.

Read-out in a further experiment: Interferon-inducible T-cell alpha chemoattractant (ITAC), CXCL11 (gene 6373)
Description: BSK_hDFCGF_ITAC: BioMAP Diversity Plus: hDFCGF Assay for Interferon-inducible T-cell alpha chemoattractant (ITAC) Biomarker Activity (AID 2284251). The settings on record: primary human foreskin fibroblasts. The gist of the method: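 Fibroblasts (human foreskin, primary) are treated with chemical, cultured 24 h, then assayed for I-TAC by ELISA. Overt toxicity is checked in parallel cultures by sulforhodamine B staining of total protein at the same time point.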
`O=C(Nc1ccc2c(O)c(N=Nc3ccc(N=Nc4ccc(S(=O)(=O)O)cc4)cc3)c(S(=O)(=O)O)cc2c1)c1ccccc1`: the half-maximal activity concentration (AC50) was 32.3 µM (active) and 27.1 µM (active).

In the case of `CC(CN=Cc1ccccc1O)N=Cc1ccccc1O` (configuration not stated), the outcome was inactive.

On to `O=CN1CCOCC1`, for which the result was inactive.

On to `CC1(C)CCC[C@]2(C)[C@H]3CCO[C@]3(C)CC[C@@H]12`, for which the AC50 was 30.5 µM (active) and 30.9 µM (active).

Turning to `C=CC(C)(O)CCC=C(C)C` (configuration not stated), the outcome was inactive.

Turning to `CCCCCCC(CO)CCCC` (configuration not stated), the AC50 is 33.1 µM (active) and 34.8 µM (active).

For the compound `CCOC(=O)C(C#N)=C(c1ccccc1)c1ccccc1`, the AC50 was 26.1 µM (active) and the outcome was inactive.

Read-out in the next experiment: Plasminogen activator inhibitor-1 (PAI1), SERPINE1 (gene 5054)
Nature of the experiment: BSK_KF3CT_PAI1: BioMAP Diversity Plus: KF3CT Assay for Plasminogen activator inhibitor-1 (PAI1) Biomarker Activity (AID 2284252). The settings on record: primary human keratinocytes with fibroblasts. The method, boiled down:
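Human keratinocyte/foreskin fibroblast co-culture dosed for 24 h; PAI-1 measured by ELISA, fitted in positive direction against DMSO baseline. Parallel SRB total-protein staining (0.1% SRB, 560 nm) assesses overt cytotoxicity.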
Take `O=C(Nc1ccc2c(O)c(N=Nc3ccc(N=Nc4ccc(S(=O)(=O)O)cc4)cc3)c(S(=O)(=O)O)cc2c1)c1ccccc1`: the outcome was inactive.

On to `CC(CN=Cc1ccccc1O)N=Cc1ccccc1O` (configuration not stated), for which the outcome was inactive.

`O=CN1CCOCC1`: the result was inactive.

For `CC1(C)CCC[C@]2(C)[C@H]3CCO[C@]3(C)CC[C@@H]12`, the AC50 is 34.7 µM (active) and 34.6 µM (active).

Regarding `C=CC(C)(O)CCC=C(C)C` (configuration not stated), the outcome was inactive.

For the compound `CCCCCCC(CO)CCCC` (configuration not stated), the AC50 was 32.7 µM (active) and 31 µM (active).

For `CCOC(=O)C(C#N)=C(c1ccccc1)c1ccccc1`, the outcome was inactive.

Read-out in another experiment: Interleukin-8 (IL8), CXCL8 (gene 3576)
Description: BSK_KF3CT_IL8: BioMAP Diversity Plus: KF3CT Assay for Interleukin-8 (IL8) Biomarker Activity (AID 2284254). The following applies: primary human keratinocytes with fibroblasts. The gist of the method:
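Human keratinocyte/foreskin fibroblast co-culture dosed 24 h; IL-8 measured by ELISA relative to DMSO. Parallel cultures stained with SRB for total protein to flag cytotoxicity.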
For `O=C(Nc1ccc2c(O)c(N=Nc3ccc(N=Nc4ccc(S(=O)(=O)O)cc4)cc3)c(S(=O)(=O)O)cc2c1)c1ccccc1`, the result was inactive.

Consider `CC(CN=Cc1ccccc1O)N=Cc1ccccc1O` (configuration not stated), for which the outcome was inactive.

As for `O=CN1CCOCC1`, the outcome was inactive.

On to `CC1(C)CCC[C@]2(C)[C@H]3CCO[C@]3(C)CC[C@@H]12`, for which the concentration at half-maximal activity (AC50) was 36.8 µM (active) and 31.3 µM (active).

Consider `C=CC(C)(O)CCC=C(C)C` (configuration not stated), for which the result was inactive.

Consider `CCCCCCC(CO)CCCC` (configuration not stated), for which the AC50 is 28.9 µM (active) and 32.5 µM (active).

For the compound `CCOC(=O)C(C#N)=C(c1ccccc1)c1ccccc1`, the outcome was inactive.

Read-out in the next experiment: Plasminogen activator inhibitor-1 (PAI1), SERPINE1 (gene 5054)
Nature of the experiment: BSK_MyoF_PAI1: BioMAP Diversity Plus: MyoF Assay for Plasminogen activator inhibitor-1 (PAI1) Biomarker Activity (AID 2284256).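 For outcome: PAI-1 read 24 h after compound addition.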 The settings on record: primary human lung fibroblasts. The gist of the method:
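Primary human lung fibroblasts treated with chemical for 24 h; PAI-1 levels quantified by ELISA relative to DMSO. Cytotoxicity was assessed in parallel cultures by SRB total-protein staining (0.1% SRB after 10% TCA fixation, 560 nm).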
With `O=C1OC2(c3ccccc31)c1ccc(O)c(Br)c1Oc1c2ccc(O)c1Br`, the AC50 is 9.25 µM (active).

With `CS(=O)(=O)c1ccc(C2=C(c3ccccc3)C(=O)OC2)cc1`, the AC50 was 0.0082 µM (active).

`COc1ccc(OC)c(N=Nc2c(O)ccc3ccccc23)c1`: the outcome was inactive.

For `c1ccc2cc(Nc3ccc(Nc4ccc5ccccc5c4)cc3)ccc2c1`, the result was inactive.

For `CCN(CC)C(=O)N(CC)CC`, the outcome was inactive.

As for `Clc1cc(Cl)c(-c2c(Cl)c(Cl)cc(Cl)c2Cl)cc1Cl`, the AC50 is 4.46 µM (active).

With `C=C(C)[C@H]1CC=C(C)C(=O)C1`, the outcome was inactive.

Regarding `CC(=O)c1c(C)c([N+](=O)[O-])c(C(C)(C)C)c([N+](=O)[O-])c1C`, the outcome was inactive.

Consider `CC(C)(N=C=O)c1cccc(C(C)(C)N=C=O)c1`, for which the outcome was inactive.

Regarding `CN(c1nccc(=O)[nH]1)C1CCN(c2nc3ccccc3n2Cc2ccc(F)cc2)CC1`, the result was inactive.

As for `CCCCCCCCCCCCCCCC(=O)OC/C=C(C)/C=C/C=C(C)/C=C/C1=C(C)CCCC1(C)C`, the outcome was inactive.

For the compound `CC=Cc1ccc(OCC)c(O)c1`, the result was inactive.

On to `O=C1c2ccccc2C(=O)c2c(O)ccc(O)c21`, for which the result was inactive.

In the case of `C1=CC2C3C=CC(C3)C2C1` (configuration not stated), the outcome was inactive.

On to `CC(C=O)Cc1ccc(C(C)(C)C)cc1` (configuration not stated), for which the outcome was inactive.

Read-out in a further experiment: Interleukin-8 (IL8), CXCL8 (gene 3576)
Description: BSK_MyoF_IL8: BioMAP Diversity Plus: MyoF Assay for Interleukin-8 (IL8) Biomarker Activity (AID 2284261). The following applies: primary human lung fibroblasts. The method, boiled down:
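Human lung fibroblast (MyoF system) cultures dosed for 24 h, then IL-8 measured by ELISA. Response taken relative to DMSO; parallel SRB total-protein staining for cytotoxicity.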
Consider `O=C1OC2(c3ccccc31)c1ccc(O)c(Br)c1Oc1c2ccc(O)c1Br`, for which the outcome was inactive.

For `CS(=O)(=O)c1ccc(C2=C(c3ccccc3)C(=O)OC2)cc1`, the result was inactive.

As for `COc1ccc(OC)c(N=Nc2c(O)ccc3ccccc23)c1`, the AC50 is 0.0788 µM (active).

With `c1ccc2cc(Nc3ccc(Nc4ccc5ccccc5c4)cc3)ccc2c1`, the result was inactive.

Regarding `CCN(CC)C(=O)N(CC)CC`, the result was inactive.

Turning to `Clc1cc(Cl)c(-c2c(Cl)c(Cl)cc(Cl)c2Cl)cc1Cl`, the AC50 was 7.14 µM (active).

On to `C=C(C)[C@H]1CC=C(C)C(=O)C1`, for which the result was inactive.

With `CC(=O)c1c(C)c([N+](=O)[O-])c(C(C)(C)C)c([N+](=O)[O-])c1C`, the outcome was inactive.

Take `CC(C)(N=C=O)c1cccc(C(C)(C)N=C=O)c1`: the result was inactive.

For the compound `CN(c1nccc(=O)[nH]1)C1CCN(c2nc3ccccc3n2Cc2ccc(F)cc2)CC1`, the outcome was inactive.

`CCCCCCCCCCCCCCCC(=O)OC/C=C(C)/C=C/C=C(C)/C=C/C1=C(C)CCCC1(C)C`: the result was inactive.

Turning to `CC=Cc1ccc(OCC)c(O)c1`, the outcome was inactive.

As to `O=C1c2ccccc2C(=O)c2c(O)ccc(O)c21`, the result was inactive.

As for `C1=CC2C3C=CC(C3)C2C1` (configuration not stated), the result was inactive.

Turning to `CC(C=O)Cc1ccc(C(C)(C)C)cc1` (configuration not stated), the result was inactive.
